Some test systems named below: NCI-H23 lung; NCI-H226 lung; NCI-H322M lung; HOP-62 NSCLC; NCI-H460 lung; HOP-92 NSCLC; NCI-H522 lung; 786-0 renal; COLO 205 colon; DU-145 prostate; K-562 leukemia; MALME-3M melanoma; MDA-MB-231 breast; RXF 393 renal; SF-268 CNS; SF-295 CNS; SF-539 CNS; UACC-257 melanoma; M14 melanoma.
Experiment in all cases: NCI-60 one-dose screen, 48 h (100 = growth as untreated, 0 = no growth, -100 = all killed)
What all share (settings): 10 µM unless noted

SMILES strings stand for the structures. About 83,000 compounds went through this panel and 20% of them were active in at least one assay; those are over-represented in the sample as a whole.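 Testing used 96-well plates and a 48-hour single-concentration exposure. Example: -40 means 40% of the starting cells died.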 Values without a mark were called inactive. Calls of active or inactive are those of the source. The calls were made as follows: active = growth percent below 10; inactive = the rest.

Consider `C#CCOc1cccc(Nc2c(Cl)c(CCl)nc3ccc(Oc4ccccc4)cc23)c1`, for which the growth in the test with NCI-H23 lung is 64.2%; in the test with NCI-H226 lung, 72.3%; with NCI-H322M lung, 83.7%; with HOP-62 NSCLC, 93.1%; in the test on NCI-H460 lung, 96.2%; in the test on HOP-92 NSCLC, 64.2%. The growth in the test on NCI-H522 lung is -6.45% (active); with 786-0 renal it was 17.7%; with COLO 205 colon, 83.2%; with DU-145 prostate, 43.8%; in the test with K-562 leukemia, 15%; in the test on MALME-3M melanoma it was 68.4%. Also, the growth in the test with MDA-MB-231 breast is 33.2%; in the test with RXF 393 renal, 78.6%; in the test on SF-268 CNS, 18.8%; in the test on SF-295 CNS, 88.7%; in the test with SF-539 CNS, 80.7%; in the test on UACC-257 melanoma, 90%. Also, the growth in the test on M14 melanoma was 47.7%.

On to `Fc1ccc(/C=C/c2cc(/C=C/c3ccc(F)cc3)n(-c3cc(F)cc(F)c3)n2)cc1`, for which the growth was 98.3% in the test with NCI-H23 lung; 109% in the test with NCI-H226 lung; 86.5% in the test on NCI-H322M lung; 96% in the test with HOP-62 NSCLC; 107% in the test with NCI-H460 lung; 83% with HOP-92 NSCLC. In addition, the growth with NCI-H522 lung was 61.7%; in the test on 786-0 renal, 77.4%; in the test with COLO 205 colon, 119%; in the test on DU-145 prostate it was 99.9%; with K-562 leukemia, 66.4%; in the test on MALME-3M melanoma it was 98.1%. The growth in the test on MDA-MB-231 breast was 101%; in the test with RXF 393 renal, 112%; with SF-268 CNS, 102%; in the test with SF-295 CNS, 93.5%; in the test with SF-539 CNS, 103%; in the test on UACC-257 melanoma, 106%. Moreover, the growth in the test with M14 melanoma is 87.7%.

As for `C#Cc1c(I)n(C2OC(CO[Si](C)(C)C(C)(C)C)C3OC(C)(C)OC32)c(=O)[nH]c1=O` (configuration not stated), the growth with NCI-H23 lung was 85.7%; in the test on NCI-H226 lung, 98.1%; with NCI-H322M lung, 113%; with HOP-62 NSCLC, 97%; in the test with NCI-H460 lung it was 114%; with HOP-92 NSCLC, -80.9% (active). Further, the growth in the test on NCI-H522 lung was 101%; in the test on 786-0 renal, 93.9%; in the test on COLO 205 colon, -88.2% (active); in the test on DU-145 prostate, 25.1%; with K-562 leukemia, -35.5% (active); in the test with MALME-3M melanoma, 66.4%. In addition, the growth in the test with MDA-MB-231 breast is 16.1%; with RXF 393 renal, -72.3% (active); in the test on SF-268 CNS, 100%; in the test on SF-295 CNS it was 120%; in the test with SF-539 CNS, 92.4%; in the test with UACC-257 melanoma, 64.1%. For the same compound, the growth with M14 melanoma is 76.4%.

Take `CN1C(=O)N(C)C2C1NN=c1s/c(=C\c3ccc(F)cc3)c(=O)n12` (configuration not stated): the growth with NCI-H23 lung is 50.8%; in the test with NCI-H226 lung, 62.9%; in the test with NCI-H322M lung, 53.6%; with HOP-62 NSCLC it was 46.7%; with NCI-H460 lung, 13%; in the test on HOP-92 NSCLC, 47%. The growth with NCI-H522 lung was 2.08% (active); in the test on 786-0 renal, 40.7%; with COLO 205 colon, 12.5%; with DU-145 prostate, 58.5%; with K-562 leukemia it was 11.4%; with MALME-3M melanoma it was 31.5%. Further, the growth in the test with MDA-MB-231 breast is 29.4%; with RXF 393 renal it was 38.5%; in the test with SF-268 CNS, 58.7%; in the test on SF-295 CNS, 28.8%; with SF-539 CNS, 29.7%; in the test with UACC-257 melanoma, 1.68% (active). The growth in the test with M14 melanoma is 23.1%.

Take `O=C(CN1C(=O)NC2NC(=O)NC21)N/N=C/c1cccc([N+](=O)[O-])c1` (configuration not stated): the growth in the test on NCI-H23 lung is 104%; with NCI-H226 lung it was 94%; with NCI-H322M lung, 108%; with HOP-62 NSCLC, 107%; in the test on NCI-H460 lung it was 107%; in the test with HOP-92 NSCLC it was 123%. For the same compound, the growth with NCI-H522 lung is 97.3%; with 786-0 renal, 106%; in the test with COLO 205 colon, 122%; in the test on DU-145 prostate it was 110%; in the test on K-562 leukemia it was 103%; in the test with MALME-3M melanoma, 105%. The growth with MDA-MB-231 breast was 104%; in the test on RXF 393 renal, 104%; with SF-268 CNS, 99%; in the test with SF-295 CNS it was 102%; in the test with SF-539 CNS it was 100%; in the test on UACC-257 melanoma, 118%. In addition, in the test with M14 melanoma, the growth was 109%.

As for `CC(C)(C)n1cc(-c2ccnc(NCCNS(=O)(=O)c3cccc4ccccc34)c2)c(-c2cccc(O)c2)n1`, the growth was 69.7% with NCI-H23 lung; 75.3% in the test on NCI-H226 lung; 89.6% with NCI-H322M lung; 88.2% in the test on HOP-62 NSCLC; 55.9% in the test on NCI-H460 lung; 64.5% in the test on HOP-92 NSCLC. The growth in the test with NCI-H522 lung is 61.9%; in the test with 786-0 renal, 64.3%; in the test with COLO 205 colon, -33.1% (active); in the test with DU-145 prostate, 83.3%; with K-562 leukemia, 15.4%; in the test on MALME-3M melanoma, 75.7%. The growth in the test on MDA-MB-231 breast is 81.9%; in the test on RXF 393 renal it was 73.3%; in the test with SF-268 CNS, 81.4%; in the test with SF-295 CNS, 92.5%; in the test with SF-539 CNS it was 77.1%; in the test on UACC-257 melanoma, 81.1%. Moreover, the growth in the test with M14 melanoma is 66.5%.

`CCCCC#Cc1c(I)n(C2OC(CO[Si](C)(C)C(C)(C)C)C3OC(C)(C)OC32)c(=O)[nH]c1=O` (configuration not stated): the growth is 78% with NCI-H23 lung; 88.2% in the test on NCI-H226 lung; 84.3% with NCI-H322M lung; 102% in the test on HOP-62 NSCLC; 107% with NCI-H460 lung; -30.5% (active) in the test on HOP-92 NSCLC. The growth in the test on NCI-H522 lung is 79.9%; with 786-0 renal, 82.4%; with COLO 205 colon it was -59.1% (active); in the test with DU-145 prostate it was 74.1%; with K-562 leukemia, 36.3%; in the test on MALME-3M melanoma it was 60.6%. Also, the growth in the test on MDA-MB-231 breast was 79%; in the test on RXF 393 renal, -56.4% (active); with SF-268 CNS it was 98.4%; in the test on SF-295 CNS it was 113%; in the test with SF-539 CNS, 88.1%; in the test with UACC-257 melanoma it was 55.1%. For the same compound, in the test on M14 melanoma, the growth is 76%.

In the case of `CC1=C(C(=O)c2ccccc2)C(c2ccc3c(c2)OCO3)NC(=S)N1` (configuration not stated), the growth is 48% with NCI-H23 lung; 66.5% in the test on NCI-H226 lung; 67.7% in the test on NCI-H322M lung; 51.8% with HOP-62 NSCLC; 8.05% (active) in the test on NCI-H460 lung; 92.3% in the test on HOP-92 NSCLC. Also, the growth in the test on NCI-H522 lung is 38.3%; with 786-0 renal, 58.9%; in the test on COLO 205 colon, 47.6%; in the test on DU-145 prostate, 78.7%; in the test on K-562 leukemia, 24.6%; with MALME-3M melanoma it was 54.5%. Also, the growth was 79.1% in the test on MDA-MB-231 breast; 59.5% in the test with RXF 393 renal; 75.8% with SF-268 CNS; 51.2% in the test on SF-295 CNS; 36.4% with SF-539 CNS; 57.2% with UACC-257 melanoma. The growth in the test with M14 melanoma was 34.6%.

(Values after PubChem BioAssay (NCI).)
